Among the data in PubChem BioAssay (Tox21) are Potency values, retold here.

Experiment [1] is described as follows: qHTS assay to identify small molecule antagonists of the thyroid receptor (TR) signaling pathway - cell viability counter screen (AID 743064). Also: nearly all actives have a fitted effect of over 50% in size. Also: potency is read from the fitted curve at half-maximal effect. In short, it runs like this:
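In-well cytotoxicity read by CellTiter-Fluor (30 min, 37 C) following 23.5 h exposure of GH3 cells bearing a TRE-luciferase sensor. Compounds were added alongside 1 nM (final) T3 to drive TR transactivation.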

The nature of experiment [2]: qHTS assay to identify small molecule antagonists of the thyroid receptor (TR) signaling pathway (AID 743065). Also: nearly all actives have a fitted effect of over 55% in size. Also: potency is read from the fitted curve at half-maximal effect. In short, it runs like this:
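GH3.TRE-Luc rat pituitary cells carrying two TR response elements driving luciferase were plated for 4 h, given compound plus 1 nM T3 (final), and incubated 23.5 h at 37 C. ONE-Glo luminescence measured reporter inhibition; CellTiter-Fluor fluorescence tracked cytotoxicity.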
(In general: Quantitative high-throughput screening tests each substance at several concentrations.)

The test system of experiment [3] is thyroid hormone receptor (rat, GH3 cells). Kind of experiment: qHTS assay to identify small molecule agonists of the thyroid receptor (TR) signaling pathway (AID 743066; calls by dose curve).
The target in experiment [4] is Estrogen receptor (Homo sapiens) (UniProt P03372). Put plainly: qHTS assay to identify small molecule antagonists of the estrogen receptor alpha (ER-alpha) signaling pathway (AID 743069; active = well fitted curve in the direction sought with a large enough effect in the signal ratio in the repeat runs, not every such curve was filed as active; the % refers to the signal ratio). In short, it runs like this: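 HEK293 cells stably carrying an ER-alpha-UAS-bla beta-lactamase reporter were pre-cultured overnight in 2% charcoal-stripped FBS medium. Test compounds in DMSO were added together with 17beta-estradiol for 18 hr at 37C. Read-out was fluorescence after 2 hr with LiveBLAzer B/G FRET substrate at room temperature.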

Experiment [5] shares this target. Put plainly: qHTS assay to identify small molecule agonists of the estrogen receptor alpha (ER-alpha) signaling pathway (AID 743075; calls by dose curve).
The target is the same in experiment [6]. Kind of experiment: qHTS assay to identify small molecule agonists of the estrogen receptor alpha (ER-alpha) signaling pathway using the BG1 cell line (AID 743079). Also: nearly all actives have a fitted effect of over 20% in size. Also: potency is read from the fitted curve at half-maximal effect. Conditions: BG1Luc4E2 cells, ERE-luciferase agonist, 22 h; activation: at 70.3 µM (top of the series).
A short description of experiment [7]: qHTS assay to identify small molecule antagonists of the estrogen receptor alpha (ER-alpha) signaling pathway using the BG1 cell line (AID 743080; calls by dose curve;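 also: BG1 cells stimulated with 17beta-estradiol alongside compound; nearly all actives have a fitted effect of over 25% in size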). In short, it runs like this: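 Luminescence from a 4×ERE-luciferase reporter in BG1-Luc-4E2 cells served as read-out. Cells, pre-cultured 5 days in stripped-serum phenol-red-free medium, were exposed to compound with 17beta-estradiol co-stimulation for 21.5 h at 37 C.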

Experiment [8] is described as follows: qHTS assay to identify small molecule antagonists of the estrogen receptor alpha (ER-alpha) signaling pathway using the BG1 cell line - cell viability counter screen (AID 743081).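 Also: compound given together with 17beta-estradiol as the ER stimulus; nearly all actives have a fitted effect of over 45% in size.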 Also: potency is read from the fitted curve at half-maximal effect.
The target of another experiment is Aromatase (Homo sapiens) (UniProt P11511). Kind of experiment: qHTS assay to identify aromatase inhibitors (AID 743083). Also: nearly all actives have a fitted effect of over 55% in size.
Experiment [9] can be described thus: qHTS assay to identify small molecule antagonists of the estrogen receptor alpha (ER-alpha) signaling pathway - cell viability counter screen (AID 743074; calls by dose curve; also: nearly all actives have a fitted effect of over 45% in size).

Results filed as inconclusive are left out. Activity calls are given as the source filed them. Unless noted, calls follow the shape of the dose curve; as a rule, active = well fitted curve in the direction sought with a large enough effect in the repeat runs; inconclusive = weak or mixed curves; inactive = no such curve, though single readings can be large; an effect the other way counts as inactive or inconclusive.

Estrogen receptor (Homo sapiens), sequence (P03372 whole entry, looked up): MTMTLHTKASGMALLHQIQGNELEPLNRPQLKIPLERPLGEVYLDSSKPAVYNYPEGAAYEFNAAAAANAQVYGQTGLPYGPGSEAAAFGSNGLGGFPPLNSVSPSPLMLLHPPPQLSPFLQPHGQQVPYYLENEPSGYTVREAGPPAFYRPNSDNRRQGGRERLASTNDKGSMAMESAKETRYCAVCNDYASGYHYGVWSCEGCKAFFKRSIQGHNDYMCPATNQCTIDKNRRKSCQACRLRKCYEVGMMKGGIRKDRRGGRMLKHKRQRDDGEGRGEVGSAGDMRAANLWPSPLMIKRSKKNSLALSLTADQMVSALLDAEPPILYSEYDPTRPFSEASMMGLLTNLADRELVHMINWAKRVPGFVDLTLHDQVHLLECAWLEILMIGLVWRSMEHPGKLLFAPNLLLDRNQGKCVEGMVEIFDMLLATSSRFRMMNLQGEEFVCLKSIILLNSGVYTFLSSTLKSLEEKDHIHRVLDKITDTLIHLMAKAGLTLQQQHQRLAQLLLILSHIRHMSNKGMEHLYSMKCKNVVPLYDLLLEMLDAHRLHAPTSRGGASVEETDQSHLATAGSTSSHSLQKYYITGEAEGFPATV
Aromatase (Homo sapiens), sequence (P11511 whole entry, looked up): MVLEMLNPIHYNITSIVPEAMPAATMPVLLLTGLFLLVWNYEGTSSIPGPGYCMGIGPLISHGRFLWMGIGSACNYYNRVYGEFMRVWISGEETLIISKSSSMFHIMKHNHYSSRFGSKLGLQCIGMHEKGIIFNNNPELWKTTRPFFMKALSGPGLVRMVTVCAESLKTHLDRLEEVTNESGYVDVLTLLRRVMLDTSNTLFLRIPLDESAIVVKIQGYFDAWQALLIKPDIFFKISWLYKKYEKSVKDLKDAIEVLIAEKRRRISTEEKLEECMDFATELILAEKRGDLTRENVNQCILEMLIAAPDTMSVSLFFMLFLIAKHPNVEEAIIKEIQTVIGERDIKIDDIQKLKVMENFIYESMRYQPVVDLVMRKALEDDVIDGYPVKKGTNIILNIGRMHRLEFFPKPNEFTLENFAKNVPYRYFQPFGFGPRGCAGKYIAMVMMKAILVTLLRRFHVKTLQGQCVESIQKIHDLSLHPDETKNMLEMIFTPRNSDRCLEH

In the case of `CCCCCCCCCCCCCCCC(=O)OC[C@@H](COP(=O)([O-])OCC[N+](C)(C)C)OC(=O)CCCCCCCCCCCCCCC`, the Potency result in [1], in experiment [2], in experiment [3], in experiment [4], in [5] and in [7] was “inactive” in each case. Further, the Potency result (in [8]; in the experiment with Aromatase (Homo sapiens)) was “inactive” each time. Further, the Potency in experiment [6] was 29.8 µM (active).
Consider `NC(=S)N=Nc1ccc(NN=C(N)N)cc1`, for which the results for the Potency in [1], in experiment [2] and in experiment [8] were 23.7 µM (active), 26.6 µM (active) and 26.6 µM (active), respectively. Also, the Potency result in experiment [3], in experiment [9], in experiment [5], in [6] and in experiment [7] was “inactive” in each case.
On to `Cn1nnnc1SCC1=C(C(=O)O)N2C(=O)[C@@H](NC(=O)[C@H](OC=O)c3ccccc3)[C@H]2SC1`, for which the Potency result in [1], in experiment [2], in experiment [3], in experiment [9], in [5] and in experiment [6] was “inactive” each time. In addition, the Potency result (in experiment [7]; in experiment [8]; with Aromatase (Homo sapiens)) was “inactive” in each case.
